Reference: PubChem BioAssay (NCI)
Values joined by “and” are separate entries in the source; they are usually repeats but may differ in a detail not shown here. Equal values may be shown once. The panel holds about 83,000 compounds, 20% with a hit somewhere; the sample as a whole holds those more often.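 Treatment: one concentration, 48 hours, 96-well format. Scoring: percent growth, with anything below 10 considered active.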 Unmarked numbers belong to inactive results. Active and inactive are the calls of the source.

These molecules were tested on HS 578T breast (assay: NCI-60 one-dose screen, 48 h (100 = growth as untreated, 0 = no growth, -100 = all killed)). Settings: 10 µM unless noted.
In the case of `CN(C)CCOc1ccc2c(c1)C(=O)/C(=C\c1ncc([N+](=O)[O-])n1C)C2`, the growth is reported as 21.1%. For `CC(=O)C(=Cc1ccc(C=C(C(C)=O)C(C)=O)cc1)C(C)=O`, the growth was 64.7%. `N#CSCc1ccc(CSC#N)c(Cl)c1` showed a growth of 94.1%. For `Nc1nc(N)c2nc(CNc3ccc(C(=O)NC(CCC(=O)O)C(=O)O)cc3)cnc2n1` (stereo not drawn), the growth was 90.5%. For `CCOC(=O)/C=C/c1ccc([N+](=O)[O-])o1`, the growth was 98.1%. In the case of `Cc1cc(C(C)(CC(C)C)c2ccc(O)c(C)c2)ccc1O`, the growth is reported as 129%. In the case of `Nc1nc(N)c2c(ccc3c2ccn3Cc2cccc([N+](=O)[O-])c2)n1`, the growth is reported as -58.2% (active). `O[C@H]1[C@H]2c3cc4c(cc3CN3CCC(=C[C@@H]1O)[C@H]23)OCO4` gave a growth of 42.7%. For `CN1c2ccccc2C(C)(C)C12C=Cc1cc(O)ccc1O2` (stereo not drawn), the growth was -7.66% (active). For `CN(Cc1cnc2nc(N)nc(N)c2n1)c1ccc(C(=O)NC(CCC(=O)O)C(=O)O)cc1` (stereo not drawn), the growth was 76.6%. `CCOc1ccc(-c2nc3ccc(-c4nc5ccc(N6CCN(C)CC6)cc5[nH]4)cc3[nH]2)cc1` was tested, and the growth was -58.3% (active). `CNc1ccc(N)cc1` was tested, and the growth was 109%. In the case of `CC(=O)Nc1cccc2cc(O)ccc12`, the growth is reported as 132% and 101% and 98.5%. For `CC1OC(OC2C(OC3CCC4(C)C(CCC5(C)C4CC=C4C6CC(C)(C)CCC6(CO)C(O)CC45C)C3(C)C)OC(C(=O)O)C(OC3OC(COC4OC(CO)C(O)C(O)C4O)C(O)C(O)C3O)C2O)C(O)C(O)C1O` (stereo not drawn), the growth was -35.2% (active). Work on `CCCCCCC(C)c1ccccc1O` (stereo not drawn) (tested in a mixture with another compound) yielded a growth of 101%. With `CC1(C)CC([P+](c2ccccc2)(c2ccccc2)c2ccccc2)=NN1` the growth was 72.1%. Work on `CN(C)c1ccc(N=Nc2cccc3ccccc23)cc1` yielded a growth of 95%. `CN(C)c1ccc(C(=C2C=CC(=[N+](C)C)C=C2)c2ccc(N(C)C)cc2)cc1` (tested in a mixture with another compound) was tested, and the growth was -1.97% (active). In the case of `CC1OC2CC(=O)OC2C2=C1C(=O)c1c(O)cccc1C2=O` (stereo not drawn), the growth is reported as 5.97% (active). `O=C1c2ccccc2C(=O)c2sc(Nc3ccc(Cl)cc3)nc21` was tested, and the growth was 70.6%. Work on `N#CSCC(=O)c1ccc(Cl)cc1` yielded a growth of 70.5%. `Cn1c2c(c3ccccc31)CCN1C[C@@H]3CCCC[C@H]3C[C@@H]21` was tested, and the growth was -16.9% (active). With `Oc1c(Br)cc(Cl)cc1C(c1cc(Cl)cc(Br)c1O)C(Cl)(Cl)Cl` the growth was 21.2%. `Cc1ccc(C(=Nc2ccccc2)N=P(c2ccccc2)(c2ccccc2)c2ccccc2)cc1` was tested, and the growth was -45.8% (active). For `CC1SC(=S)N(c2ccc(Cl)cc2)C1=O` (stereo not drawn), the growth was 161% and 132%. Molecule `N#CSCc1ccc(Cl)c(CSC#N)c1` has a growth of 49%. `O=C1OCc2cccc3cccc1c23` was tested, and the growth was 102%. With `O=C(O)C1C2CC3C(OC(=O)C31)C2Br` (stereo not drawn) the growth was 93.4% and 95.7%. Work on `Nc1ccc(SSc2ccc(N)cc2)cc1` yielded a growth of 109%. With `CCCCCCCCCCCCCCCCN(CC)CC` the growth was -25.1% (active). `O=C1NC(=O)/C(=C/C=C/c2ccccc2)S1` showed a growth of 93.3%. `CCCCCCCCCCCCCCCC[N+](C)(CCO)Cc1cnc[nH]1` (stereo not drawn) was tested, and the growth was -19.4% (active). `CCC1OC(OC)C=CC1=O` (stereo not drawn) showed a growth of 96.9%.
